Source: PubChem BioAssay (Tox21)
Inconclusive results are not listed. Values without a mark were called inactive. The call rests on the fitted dose curve; in most records, active means well fitted cell-killing curve with a large enough effect in the repeat runs; inconclusive means weak or mixed curves; inactive means no such curve, though single readings can be large or run the other way.
On the % scale 0 is the no-effect control and ±100 the full control effect.

Test: qHTS assay to identify small molecule antagonists of the peroxisome proliferator-activated receptor delta (PPARd) signaling pathway - cell viability counter screen (AID 743213); further: nearly all actives have a fitted effect of over 50% in size
Settings: PPARd-bla HEK293H viability, CellTiter-Glo luminescence, 17 h; series mostly up to 62 µM; viability change, negative = cytotoxic: at the top concentration
Excerpt: U.S. Tox21 Program National Center for Advancing Translational Sciences [NCATS] NIH Chemical Genomics Center [NCGC] U.S. Environmental Protection Agency [EPA] National Institutes of Environmental Health Sciences [NIEHS] National Toxicology Program [NTP] U.S. Food and Drug Administration [FDA] Tox21 Assay Overview: The peroxisome proliferator-activated receptors (PPARs) are lipid-activated transcription factors of the nuclear receptor superfamily with three distinct subtypes namely PPAR alpha, PPAR delta (PPARd) and PPAR gamma. All these subtypes heterodimerizes with Retinoid X receptor (RXR) and have different physiological functions. […] To identify the compounds that inhibit PPAR-delta signaling, GeneBLAzer PPAR delta UAS-bla HEK293H cell line (Invitrogen, Carlsbad, CA, USA) containing a beta-lactamase reporter gene under the control of an Upstream Activator Sequence (UAS) was used to screen the Tox21 compound library. The cytotoxicity of the Tox21 compound library against the PPARd-bla cell line was tested in parallel by measuring the cell viability using CellTiter-Glo assay (Promega, Madison, WI) in the same wells.
Tox21 Assay Protocol Summary: PPARd-bla cells were dispensed at 3000 cells/5uL/well in 1536-well black wall/clear bottom plates using a Multidrop Combi (Thermo Fisher Scientific, Waltham, MA) dispenser. After the assay plates were incubated at 37 C and 5% CO2 for 5 h, 23 nL of compounds dissolved in DMSO, positive controls or DMSO only was transferred to the assay plate by a Pintool station (Kalypsys, San Diego, CA), followed by addition of 1ul L165041 (300 nM, final concentration in the wells). The assay plates were incubated at 37 C for 17 h, and then 1 uL of LiveBLAzerTM B/G FRET substrate was added using a Bioraptr Flying Reagent Dispenser (FRD) workstation (Beckman Coulter, Indianapolis, IN, USA). The assay plates were incubated at room temperature for 2 h and fluorescence intensity was measured by an Envision plate reader (PerkinElmer, Shelton, CT). For cell viability readout that measures cytotoxicity, 3 ul/well of CellTiter-Glo reagent was added into the assay plates using a Bioraptr FRD. After 30 min incubation at room temperature, the luminescence intensity in the plates was measured using a ViewLux plate reader (PerkinElmer).
In the case of `CC(CO)(CO)[N+](=O)[O-]`, the “viability change, negative = cytotoxic” value is reported as -0.362%. In the case of `CCCCS(=O)(=O)N[C@@H](Cc1ccc(OCCCCC2CCNCC2)cc1)C(=O)O`, the “viability change, negative = cytotoxic” value is reported as 4.94%. With `CC(C)C1CCC(O)CC1` (stereo not given) the “viability change, negative = cytotoxic” value was -15.3%. With `c1ccc(Cc2ccccc2)cc1` the “viability change, negative = cytotoxic” value was -3.71%. With `CCCCCC(=O)OCCc1ccccc1` the “viability change, negative = cytotoxic” value was 16%. In the case of `Nc1ccn([C@@H]2O[C@H](CO)[C@@H](O)C2(F)F)c(=O)n1`, the “viability change, negative = cytotoxic” value is reported as 12.7%. For `CO[C@@]1(NC(=O)C(C(=O)O)c2ccc(O)cc2)C(=O)N2C(C(=O)O)=C(CSc3nnnn3C)CO[C@@H]21` (stereo not given in full), the “viability change, negative = cytotoxic” value was 18.3%. With `NC(=O)N1c2ccccc2CC(=O)c2ccccc21` the “viability change, negative = cytotoxic” value was -11.8%. With `CC[N+](CC)(CC)CCOc1cccc(OCC[N+](CC)(CC)CC)c1OCC[N+](CC)(CC)CC` the “viability change, negative = cytotoxic” value was 12.9%. In the case of `CCC(C(=O)NC(=O)NC(C)=O)c1ccccc1` (stereo not given), the “viability change, negative = cytotoxic” value is reported as 23.5%. With `Nc1c2c(nc3c1CCC3)CCCC2` the “viability change, negative = cytotoxic” value was 0.955%. With `OCCCCCO` the “viability change, negative = cytotoxic” value was 9.41% [at 80.4 µM]. In the case of `CC(C)(C)OC(=O)c1cccc(N)c1`, the “viability change, negative = cytotoxic” value is reported as -5% [at 80.4 µM]. In the case of `CC1(C)OC[C@@H](COC(=O)CCc2ccc(OC[C@@H](O)CNCCNC(=O)N3CCOCC3)cc2)O1`, the “viability change, negative = cytotoxic” value is reported as -14%. In the case of `CCOc1ccc2nc(S(N)(=O)=O)sc2c1`, the “viability change, negative = cytotoxic” value is reported as 6.83%. For `CC1OC1C1CCC2(C)OC2C1` (stereo not given), the “viability change, negative = cytotoxic” value was -11.7%. For `COc1cccc(OC)c1C(=O)N[C@@H]1C(=O)N2[C@@H]1SC(C)(C)[C@@H]2C(=O)O`, the “viability change, negative = cytotoxic” value was 9.64%. With `CCC(C)(CN(C)C)OC(=O)c1ccccc1` (stereo not given) the “viability change, negative = cytotoxic” value was 7.42%. With `Nc1ccn([C@@H]2O[C@H](CO)[C@@H](O)[C@@H]2O)c(=O)n1` the “viability change, negative = cytotoxic” value was -5.68%. For `CCN(Cc1ccccc1)c1ccccc1`, the “viability change, negative = cytotoxic” value was 4.9%. For `CC12CCC(C(=O)C1=O)C2(C)C` (stereo not given), the “viability change, negative = cytotoxic” value was -12.2% [at 80.4 µM]. In the case of `CCCCCCCC1CCCC1=O` (stereo not given), the “viability change, negative = cytotoxic” value is reported as 1.78%. With `CCC1C(=O)OCC1Cc1cncn1C` (stereo not given) the “viability change, negative = cytotoxic” value was -9.23%. In the case of `O=C1NC(=O)C2CC=CCC12` (stereo not given), the “viability change, negative = cytotoxic” value is reported as 1.2%. In the case of `Nc1ccccn1`, the “viability change, negative = cytotoxic” value is reported as -0.963%. In the case of `C[N+]1(CC2COC(c3ccccc3)(c3ccccc3)O2)CCCCC1` (stereo not given), the “viability change, negative = cytotoxic” value is reported as -12.4% [at 28.9 µM]. For `Cc1coc2ccccc2c1=O`, the “viability change, negative = cytotoxic” value was 27.3%. In the case of `O=C(O)CCCC[P+](c1ccccc1)(c1ccccc1)c1ccccc1`, the “viability change, negative = cytotoxic” value is reported as -20%. With `C[C@H]1[C@H](NC(=O)/C(=N/OC(C)(C)C(=O)O)c2csc(N)n2)C(=O)N1S(=O)(=O)O` (stereo in doubt) the “viability change, negative = cytotoxic” value was -2.54%. In the case of `CN1CCC(=C2c3ccccc3CCc3cccnc32)CC1`, the “viability change, negative = cytotoxic” value is reported as -9.06%. For `C[N+]1(C)CCCC(OC(=O)C(O)(c2ccccc2)c2ccccc2)C1` (stereo not given), the “viability change, negative = cytotoxic” value was 5.7%. In the case of `NCCCC(N)(C(=O)O)C(F)F` (stereo not given), the “viability change, negative = cytotoxic” value is reported as 2.87%. In the case of `Cc1nc(C2CCCCC2)c(-c2ccc(S(N)(=O)=O)c(F)c2)o1`, the “viability change, negative = cytotoxic” value is reported as 0.527%. For `CC(=O)O[C@@]12CO[C@@H]1C[C@H](O)[C@@]1(C)C(=O)[C@H](O)C3=C(C)[C@@H](OC(=O)[C@H](O)[C@@H](NC(=O)OC(C)(C)C)c4ccccc4)C[C@@](O)([C@@H](OC(=O)c4ccccc4)[C@H]21)C3(C)C`, the “viability change, negative = cytotoxic” value was -8.83%. With `CCCC(=O)O[C@]1(C(=O)CC)CC[C@H]2[C@@H]3CCC4=CC(=O)CC[C@]4(C)[C@H]3[C@@H](O)C[C@@]21C` the “viability change, negative = cytotoxic” value was -4.07%. In the case of `CCC(=O)OCc1ccccc1`, the “viability change, negative = cytotoxic” value is reported as 4.95%. With `CC1=CCC(O)(C(C)C)CC1` (stereo not given) the “viability change, negative = cytotoxic” value was 8.88%. For `CN1C(C)(C)CC(O)CC1(C)C`, the “viability change, negative = cytotoxic” value was 8.81%. With `CC(N)C12CC3CC(CC(C3)C1)C2` (stereo not given) the “viability change, negative = cytotoxic” value was 2.58%. With `CC(C)(C)C(=O)Oc1ccc(S(=O)(=O)Nc2ccccc2C(=O)NCC(=O)O)cc1` the “viability change, negative = cytotoxic” value was -5.66%.
